Compounds with a hit are over-represented: about 5.7% of the library has one in this group of screens.
FAS TE block: FAS thioesterase domain inhibitors, primary screen, biochemical, fluorescence intensity, uHTS; Fatty acid synthase (Homo sapiens), P49327; recombinant FAS-TE, OMFH fluorogenic substrate, fluorescence endpoint; inhibition, % at 15 µM; hit rate 0.67% among 360,000; AID 602261, 2012;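 active = compounds whose normalised, plate-corrected inhibition of enzyme fluorescence in the single-dose primary screen is 50% or more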;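 also: 0% = DMSO with enzyme and 100% = substrate without enzyme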
rCAG binder: binders of r(CAG) RNA repeats, primary screen, biochemical, fluorescence | r(CAG) RNA repeat, TO-PRO-1 dye displacement fluorescence | inhibition, % at 3 µM | AID 651821, 2012 | hit rate 1.3% among 370,000;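 active = inhibition above the plate cutoff, the mean of all test compounds on that plate plus 3 SD, cut at about 35% in these data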;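 also: 0% = DMSO alone and 100% = 100 µM mitoxantrone as full dye displacement; higher means more dye released from RNA so lower well fluorescence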
MPTP block: mitochondrial permeability transition pore inhibitors, primary screen, biochemical, isolated mouse mitochondria, absorbance; Ca2+ swelling absorbance, 30 min; inhibition, % at 10 µM; hit rate 1.4% among 360,000;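 active = inhibition of 50% or more, scaled per plate between neutral and stimulator controls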;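 also: 0% = DMSO wells given calcium and 100% = 1 mM EGTA wells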
GRIN3A LBD mod: binders of NR3A ligand-binding domain, primary screen, biophysical, differential scanning fluorimetry, uHTS. Glutamate receptor ionotropic, NMDA 3A (GRIN3A) ligand-binding domain. NR3A LBD differential scanning fluorimetry, Tm shift; 0% = protein alone, 100% = glycine-bound protein. Tm shift relative to glycine control, % at 25 µM. hit rate 2.5% among 340,000. AID 1259313, 2017;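 active = melting temperature shift of at least 10% of the positive control shift, at one fixed dose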
Myeloid diff MLP: induction of myeloid progenitor differentiation, primary screen, cell-based, flow cytometry, MLPCN library. ER-HoxA9 myeloid progenitors, lysozyme-GFP differentiation. calls only at 10 µM. hit rate 1% among 360,000;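 active = normalized GFP-positive differentiation at or above the plate's own cutoff, the solvent-only control mean plus 3 SD; inconclusive = no clear call, values can overlap the other calls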;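 also: cells exposed to compound for four days before flow analysis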
MPTP counter: fluorescence retest of MPTP screen hits in isolated mitochondria, single concentration; AID 624504, 2012; hit rate 78% among 5,000; inhibition, % at 10 µM; shares compounds with MPTP block; membrane potential, Rhodamine 123 fluorescence; in the data active = inhibition above about 22%;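 also: 0% = DMSO vehicle and 100% = positive control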
MPTP abs DR: mitochondrial permeability transition pore inhibitors, dose response, biochemical, absorbance, uHTS hits; shares compounds with MPTP block; isolated mitochondria swelling; IC50, µM; hit rate 58% among 780; AID 651561, 2012; in the data active = IC50 below about 20 µM
MPTP counter DR: fluorescent counter-screen in isolated mitochondria, dose response, counter-screen for MPTP inhibitor project, biochemical, fluorescence, uHTS hits; AID 651564, 2012; IC50, µM; isolated mitochondria counterscreen, fluorescence read-out; shares compounds with MPTP block; hit rate 49% among 780; in the data active = IC50 below about 80 µM
Myeloid diff CP1: inducers of myeloid progenitor differentiation, confirmation, cell-based, GFP/Mac1 flow cytometry, cherry pick 01; shares compounds with Myeloid diff MLP; ER-HoxA9 myeloid progenitors, GFP/Mac1 double-positive flow; calls only; hit rate 2% among 2,300; AID 651706, 2012;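 active = share of green or green-and-red cells above 9 and 9% in run 1 or 4 and 3% in run 2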
GFP autofluor: compound fluorescence in myeloid differentiation counter-screen. ER-HoxA9 myeloid progenitors, no estrogen, GFP autofluorescence flow cytometry; vehicle wells 0%, positive control 100%. fluorescence response, % (no concentration beside the values). shares compounds with Myeloid diff MLP. hit rate 7.4% among 2,300;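 active = over 5% cells positive for green fluorescent reporter, or over 2% positive for both it and APC stain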;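 also: range taken on the double positive population between DMSO and positive control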
rCAG binder conf: small molecules binding CAG repeat RNA – biochemical, fluorescence, confirmation. shares compounds with rCAG binder. r(CAG) RNA repeat, TO-PRO-1 dye displacement fluorescence. inhibition, % at 3 µM. hit rate 70% among 4,300;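 active = inhibition above a per-plate cutoff, the mean inhibition of sample wells plus 3 SD, cut at about 35% in these data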;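 also: loss of TO-PRO-1 fluorescence as compound displaces dye from 1x1 AA loop RNA; 0% = DMSO only wells and 100% = 100 µM mitoxantrone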
DNA CAG counter: displacement of TO-PRO-1 from CAG DNA duplex, counter-screen for rCAG RNA repeat binder project, biochemical, fluorescence, TO-PRO-1 dye, d(CAG) DNA oligo. inhibition, % at 3 µM. AID 652068, 2013. hit rate 94% among 4,300. shares compounds with rCAG binder. d(CAG) DNA oligo TO-PRO-1 dye displacement;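 active = inhibition above its plate's cutoff, the mean test-well inhibition plus 3 SD, cut at about 4.8% in these data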;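 also: 0% = DNA dye mix with DMSO and 100% = 100 µM mitoxantrone; hits displace the dye from DNA and so lower well fluorescence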
dCAG dye DR: inhibitors of DNA CAG/GTC TO-PRO-1 complex, dose response, counter-screen for rCAG RNA repeat binder project, biochemical, fluorescence, TO-PRO-1 dye; shares compounds with rCAG binder; hit rate 20% among 250; DNA CAG/GTC duplex TO-PRO-1 dye displacement fluorescence; IC50, µM; in the data active = IC50 below about 10 µM
The depositor's hits bear a star.

For O=C1NC(=S)N(c2ccc(F)cc2)C(=O)/C1=C\c1ccoc1 the results were FAS TE block 0, MPTP block 1, GRIN3A LBD mod 3 and Myeloid diff MLP inactive.
CC1CN1c1cc2c(c3c1ccn3C)C1CCC2C1 (stereo not drawn) was read as FAS TE block -7, rCAG binder 5, MPTP block -2 and Myeloid diff MLP inactive.
`COc1ccccc1CCNC1CCC(C(C)(C)C)CC1` (stereo not drawn) gave FAS TE block -2, rCAG binder 9, MPTP block 28, GRIN3A LBD mod -3 and Myeloid diff MLP inactive.
Screening CC[C@@H](C(=O)[C@@H](C)[C@@H](O)[C@H](C)CCc1ccc(C)c(O)c1C(=O)O)[C@H]1O[C@](CC)([C@H]2CC[C@](O)(CC)[C@H](C)O2)C[C@@H]1C returned FAS TE block 8, rCAG binder 58*, MPTP block 104*, GRIN3A LBD mod -13, Myeloid diff MLP inconclusive, MPTP counter 84*, rCAG binder conf 60*, DNA CAG counter 12* and dCAG dye DR >30.
For Cc1cc(N2CCCC2)ccc1C=C(C#N)C#N the results were FAS TE block -98, rCAG binder -3, MPTP block 4, GRIN3A LBD mod 5, Myeloid diff MLP active, Myeloid diff CP1 inactive and GFP autofluor 4.
Screening Cc1c(C(c2ccc(F)cc2)c2c(O)c3ccccc3oc2=O)c(=O)n(-c2ccccc2)n1C (stereo not drawn) returned FAS TE block 3, rCAG binder 10, MPTP block -2, GRIN3A LBD mod 7 and Myeloid diff MLP inactive.
`O=C1NC(=S)N(c2ccc(Cl)cc2)C(=O)/C1=C/N1CCN(C(=O)c2ccco2)CC1` gave FAS TE block -3, rCAG binder 12, MPTP block -4, GRIN3A LBD mod -5, Myeloid diff MLP inactive, Myeloid diff CP1 inactive and GFP autofluor 0.
Screening CN1c2ccc(Br)cc2[C@@H]2NCC[C@@H]2[C@@H]1CO returned rCAG binder 2.
CC(C)c1ccc(C(c2c(O)c3ccccc3oc2=O)c2c(O)c3ccccc3oc2=O)cc1 was read as FAS TE block 45, rCAG binder 94*, MPTP block 78*, Myeloid diff MLP inactive, MPTP counter 2, MPTP abs DR 3.9*, MPTP counter DR <2.5*, rCAG binder conf 95* and DNA CAG counter 82*.
